This is one part of a sample in which hits are shown more often than they occur.
PI4K2A block – PI4K2A (human) kinase inhibition; AID 1346378; purified PI4K2A, ADP-Glo luminescence, 1 h; hits give low values; actives 0.13% (n = 420,000); Q9BTU6; activity change, negative = inhibition, % at 76.9 µM; in the data active means activity change below about -50%; inconclusive means mostly about -30% to -49%
Target sequence (Q9BTU6 whole entry, looked up): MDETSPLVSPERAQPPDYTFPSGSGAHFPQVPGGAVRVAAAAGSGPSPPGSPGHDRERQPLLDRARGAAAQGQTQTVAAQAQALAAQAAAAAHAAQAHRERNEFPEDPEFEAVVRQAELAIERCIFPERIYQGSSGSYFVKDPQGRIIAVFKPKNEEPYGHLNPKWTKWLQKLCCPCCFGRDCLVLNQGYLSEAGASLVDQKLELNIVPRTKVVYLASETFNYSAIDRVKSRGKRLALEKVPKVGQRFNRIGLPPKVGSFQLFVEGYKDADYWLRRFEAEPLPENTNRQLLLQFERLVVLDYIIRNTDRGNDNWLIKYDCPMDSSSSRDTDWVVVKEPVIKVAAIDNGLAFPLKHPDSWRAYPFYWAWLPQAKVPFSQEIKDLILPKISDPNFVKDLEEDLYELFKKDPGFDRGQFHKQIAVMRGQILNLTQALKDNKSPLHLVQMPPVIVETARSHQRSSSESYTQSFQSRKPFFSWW
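ADP-Glo luminescence measured ADP generated by PI4K2A enzyme (4 ug/mL before mixing) with 1.2 mM PI substrate (pre-mix) and 300 microM ATP (pre-mix). Tris pH7.5 buffer with MgCl2, Triton X-100; 1 h reaction at ambient temperature.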
Tb PFK block – T. brucei PFK enzyme inhibition | O15648 | T. brucei PFK, ADP-Glo luminescence | Potency, µM (top dose mostly 57.5 µM), hits mostly inhibitors | actives 0.17% (n = 330,000); further: nearly all actives have a fitted effect of over 60% in size
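PFK 1.25 nM, F6P 0.5 mM, ATP 0.1 mM, 0.1 M TEA pH 8.0, 5 mM MgCl2, 0.01% Tween20, 0.1% BSA; 45 min RT. ADP-Glo readout. qHTS titration up to 57 uM; curves fitted, compounds curve-classed.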
PI5P4Ka inh – PI5P4K alpha (human) kinase inhibition | PI5P4Kalpha enzyme, ADP-Glo luminescence, 60 min; hits give low values | AID 652105 | actives 1.2% (n = 330,000) | max response, %; active means max response of -50% or lower; inconclusive means between -30% and -50%; inactive means -30% or higher; further: value at the top dose of about 77 µM
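ADP-Glo luminescence end-point read after a 60 min room-temperature kinase reaction of PI5P4Kalpha plus substrate, initiated with ATP at 5 microM final. Buffer: 0.038 M HEPES pH 7.4, EGTA, 0.1% CHAPS, 5% DMSO.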
Pin1 inhibitor – human Pin1 inhibition; Q13526; Pin1 FP peptide displacement, HiFluor488, 10 min; Potency, µM (doses to about 115 µM), actives largely listed as inhibitors; actives 0.009% (n = 390,000); AID 504891; active means well fitted inhibition curve with a large enough effect in the polarisation, with a control signal flat, not every such curve was filed as active; inconclusive means small, poorly fitted or top-dose-only effect, or effect the other way, or a change in a side signal; inactive means no such curve, though single readings can be large or run the other way; the % refers to the polarisation
Target sequence (Q13526 whole entry, looked up): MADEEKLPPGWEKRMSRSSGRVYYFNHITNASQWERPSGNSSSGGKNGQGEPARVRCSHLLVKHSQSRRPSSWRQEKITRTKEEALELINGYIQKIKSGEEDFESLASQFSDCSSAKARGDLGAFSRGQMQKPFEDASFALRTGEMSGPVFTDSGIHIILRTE
PGK inhibitor – T. brucei PGK inhibition | P07378 | PGK/GAPDH coupled, Kinase-Glo luminescence, 60 min | Potency, µM (highest dose often 57.5 µM), actives largely listed as inhibitors | actives 0.043% (n = 380,000); further: nearly all actives have a fitted effect of over 60% in size
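Luminescent ATP detection (Kinase-Glo Plus) follows a 60-minute room-temperature incubation, with wells lacking PGK as controls. Buffer: 100 mM TEA (pH 7.6), 5 mM MgCl2, 0.01% Tween-20. Coupling enzyme GAPDH (100 nM final) supplies unstable 1,3-BPG in-well.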
Hits are given with their value; – = inactive; ? = inconclusive; · = no result given. Unless noted, the call rests on the fitted dose curve; in most records, active means well fitted curve in the direction sought with a large enough effect; inconclusive means small, poorly fitted or top-dose-only effect, or another doubt; inactive means no such curve, though single readings can be large; an effect the other way counts as inactive or inconclusive.

SMILES	PI4K2A block	Tb PFK block	PI5P4Ka inh	Pin1 inhibitor	PGK inhibitor
COc1ccc(/C=C2\SC(=S)N(CCCC(=O)Nc3ccccc3C(=O)O)C2=O)cc1OC	–	–	-64.3	?	–
O=C1C=CC(=O)C(C2=C3C(=O)N(CCc4ccccc4)CC(=O)N3CCC2)=C1	–	–	-72	?	–
Cc1cc(C=O)c(C)n1-c1cccc(C(=O)O)c1	–	–	–	–	–
COc1cc(/C=N/Nc2ccccc2[N+](=O)[O-])cc(OC)c1O	–	–	–	–	–
CC(=O)N1CCN(C(=O)CCn2nnc3ccccc32)CC1	–	·	·	·	·
COc1ccc2[nH]c3c(=O)n(Cc4ccc(C(=O)N5CCCCCC5)cc4)c(=S)[nH]c3c2c1	–	–	–	–	–
N[C@H](C(=O)O)[C@@H](O)c1ccc(O)c(O)c1	–	·	·	·	·
Cc1ccc(N2C(=O)/C(=C/c3ccco3)SC2=S)cc1	–	–	–	–	–
Cc1cccc2c(N=O)c(O)[nH]c12	–	–	-58.8	?	–
CC1CCc2sc(C(=O)NC3CCCCC3)cc2C1 (stereo not drawn)	–	–	–	–	–
CCOC(=O)Cc1[nH]nc2c1C(c1cccc(OC)c1OC)C(C#N)=C(N)O2 (stereo not drawn)	–	–	–	–	–
CC(=O)c1c(C)[nH]c(C(=O)OCc2nnc(-c3ccc([N+](=O)[O-])cc3)o2)c1C	–	–	-58.6	?	–
Cc1ccc(NC(=S)Nc2cccc(-c3n[nH]c(=S)o3)c2)cc1	–	–	-68	–	–
O=c1[nH][nH]c(=S)n1C1CCCCC1	–	–	-69	–	–
COc1ccc(NS(=O)(=O)c2ccccc2C(=O)O)cc1	·	·	·	–	·
O=C(O)c1ccc2c(c1)C(=O)N(CCc1ccccc1)C2=O	–	–	-65.4	–	–
C/C=C\C=C/C(=O)Nc1cccc(C2=NOC3(C2)C[C@@H](C(N)=O)N(C(=O)/C=C/CC)C3)c1 (stereo partly drawn)	–	–	-65	?	–
CC[n+]1c(/C=C/C=C/N(C(C)=O)c2ccccc2)sc2cc(OC)ccc21	–	–	-54	?	–
O=C1CSC(=S)N1N=Cc1ccc(Cl)s1	–	·	-54.8	–	–
C/C(=N\NC(=O)c1cc2ccccc2cc1O)c1ccc2c(c1)OCO2	–	–	-67	–	–
CC1=NN(c2ccccc2)C(=O)C1=Cc1ccccc1	-57	·	–	·	–
COC[C@H]1CCCN1c1ccc2c(c1)O[C@H]1CCN(C1)S2(=O)=O	–	·	·	·	·
Nc1ncnc2c1ncn2C1CCC(CO)C(O)C1 (stereo not drawn)	-54	–	·	–	–
COc1ccc(C2=CC3=C(Br)C(=O)C(C)(OC(=O)c4ccco4)C(=O)C3=CO2)cc1 (stereo not drawn)	?	–	-73.8	?	?
C/C(=N\NC(=O)c1ccc(NS(=O)(=O)c2cccs2)cc1)c1ccc(O)cc1O	–	–	-95.8	?	–
SMILES	PI4K2A block	Tb PFK block	PI5P4Ka inh	Pin1 inhibitor	PGK inhibitor
CC(C)(C)C(=O)Nc1ccc(C(=O)Nc2cccc(Oc3ccc(C(=O)O)c(C(=O)O)c3)c2)cc1	–	21µM	–	?	–
CCn1c(C)cc(/C=C2/SC(=S)NC2=O)c1C	–	–	–	–	–
S=C1Nc2ccccc2CS1	–	·	–	·	–
COc1ccc(C2c3c(ncn(CCCc4ccccc4)c3=N)Oc3ccc4ccccc4c32)cc1OC (stereo not drawn)	·	·	·	–	·
Cc1ccc(OCC(=O)c2ccc(Cl)s2)c([N+](=O)[O-])n1	–	–	-56	–	–
CC(C)n1c(=O)[nH][nH]c1=S	–	–	-103	–	–
O=C(NC(NNc1ccc([N+](=O)[O-])cc1)(C(F)(F)F)C(F)(F)F)c1ccc(F)cc1	–	–	-71	–	–
CCC(=O)Nc1nnc(CCc2ccccc2)s1	–	–	?	–	–
Oc1ccc(CNc2ccc(F)cc2F)c2cccnc12	·	·	·	–	·
Cc1cc2c(=Cc3ccc(N(C)C)cc3)c3ccccc3n2[n+]1C	–	·	–	?	–
N=C1/C(=C\c2coc3ccccc3c2=O)C(=O)N=C2SC(c3ccncc3)=NN12	–	–	-74.3	?	–
NS(=O)(=O)c1ccc(-c2ccc(/C=C3\NC(=S)NC3=O)o2)cc1	–	?	-65.9	?	–
N#CC1=C(N)Oc2n[nH]c(-c3cccs3)c2C1C1C=CCCC1 (stereo not drawn)	–	–	-52.1	–	–
CCC(=O)O[C@]1(C(=O)COC)[C@@H](C)C[C@H]2[C@@H]3CCC4=CC(=O)C=C[C@]4(C)C3(F)[C@@H](O)C[C@@]21C (stereo partly drawn)	–	·	·	·	·
O=C(O)c1ccc(COc2ccccc2/C=C2\NC(=O)N(Cc3ccc(F)cc3)C2=O)cc1	–	–	–	–	–
O=C(O)CSc1ncnc2nc[nH]c12	–	–	?	–	–
CCOC(=O)c1sc(N2C(=O)C(O)=C(C(=O)c3ccco3)C2c2ccc([N+](=O)[O-])cc2)nc1C (stereo not drawn)	–	·	-80.4	?	–
Cc1cc2c(s1)c1cnn(Cc3cccc(Cn4ncc5c6sc(C)cc6n(C)c5c4=O)c3F)c(=O)c1n2C	·	·	·	–	·
Cn1nnnc1Sc1ncnc2scc(-c3cccc([N+](=O)[O-])c3)c12	·	·	·	–	·
O=C(O)/C=C\c1cccc(-n2nnnc2SCc2ccccc2F)c1	–	–	-83.4	·	–
Cc1ccc(-n2c(O)c(C=Nc3ccccc3-c3n[nH]c(=S)[nH]c3=O)c3ccccc3c2=O)cc1C	–	–	-81	?	–
COC(=O)[C@]12C[C@H](CC(=O)NCCCCc3ccccc3)C(=O)N(Cc3ccc(Cl)cc3Cl)C1=C[C@H](COCc1ccccc1)O[C@@H]2C	–	·	·	·	·
O=C(O)c1cccc(-n2cccc2/C=C2/NC(=O)N(c3ccc(Cl)cc3)C2=O)c1	?	?	-98.0	·	3.16µM
O=C(O)c1ccc(N=N/C(=N\Nc2ccc(C(=O)O)cc2)c2ccccc2)cc1	–	–	-80	?	?
CN(CCO)c1ccc(C=NNc2ccc([N+](=O)[O-])cc2S(=O)(=O)Nc2ccccc2C(=O)O)cc1	–	–	-55	–	–
SMILES	PI4K2A block	Tb PFK block	PI5P4Ka inh	Pin1 inhibitor	PGK inhibitor
Cc1cc2c(s1)c1cnn(Cc3ccc(Br)cc3F)c(=O)c1n2C	·	·	·	–	·
O=c1cc(N2CCN(c3ccc(F)cc3)CC2)[nH]c(=O)n1C1CCCCC1	–	–	–	–	–
O=C(Nc1cccc(Oc2ccc(C(=O)O)c(C(=O)O)c2)c1)c1ccc(-c2ccccc2)cc1	–	?	?	?	?
COc1ccccc1/C=C/C=N/n1c(-c2cc(-c3ccccc3)n[nH]2)n[nH]c1=S	–	–	-51.9	–	–
N#Cc1c(-c2ccncc2)c2c([nH]c1=S)CCCC2	–	?	-60	–	–
O=C1CCc2cc(S(=O)(=O)Nc3cccc(C(F)(F)F)c3)ccc2N1	·	·	·	–	·
CCOC(=O)CN1CCCC1=O	–	·	·	·	·
c1ccc2c(c1)-c1cccc3cncc-2c13	–	·	–	–	–
O=C(CCl)N1N=C(c2ccco2)CC1c1ccco1 (stereo not drawn)	–	?	-70	·	–
N#CC1=C(N)Oc2n[nH]c(-c3cccs3)c2C1c1ccsc1 (stereo not drawn)	–	–	-56.1	–	–

Screening data deposited in PubChem BioAssay by National Center for Advancing Translational Sciences (NCATS).
